Consider 16 compounds from PubChem BioAssay (NCI).

Among the test systems are T-47D breast; BT-549 breast; MDA-MB-435 melanoma; SW-620 colon; MCF7 breast; HCT-116 colon; HCC-2998 colon; KM12 colon.
Common to all, as to experiment: NCI-60 one-dose screen, 48 h (100 = growth as untreated, 0 = no growth, -100 = all killed)
Holding throughout (conditions): 10 µM unless noted

This is part of a sample that, as a whole, favours compounds with a hit. Of some 83,000 tested, about 20% had one in any assay.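 Plates (96-well) were seeded with cells, treated with compound at one concentration, and incubated for 48 hours before percent growth was determined.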 Unmarked numbers belong to inactive results. Activity calls are given as the source filed them. How the source made its calls: active means growth percent below 10; inactive means the rest.

For the compound `O=C(Nc1ccc(Nc2ncccn2)cc1)NC1C=c2ccccc2=CC1` (stereo not drawn), the growth in the test with T-47D breast was 100%; in the test on BT-549 breast it was 102%; with MDA-MB-435 melanoma it was 113%; in the test with SW-620 colon, 106%; with MCF7 breast, 97.9%; in the test with HCT-116 colon it was 111%. The growth in the test with HCC-2998 colon was 106%; in the test on KM12 colon it was 108%.
Regarding `CN1C2CCC1CN(c1cnc(C(=O)Nc3cc(F)cc4cccnc34)cn1)C2`, the growth with T-47D breast was 36%; in the test with BT-549 breast, 70.7%; in the test on MDA-MB-435 melanoma, 55.9%; in the test with SW-620 colon, 36.2%; with MCF7 breast it was 5.77% (active); in the test on HCT-116 colon, 18.8%. Besides, the growth is 83.1% in the test with HCC-2998 colon and 76.9% in the test with KM12 colon.
Turning to `NC(=O)c1cccc(-n2ccc3cc(NC(=O)Nc4cc(C(F)(F)F)cc(C(F)(F)F)c4)ccc32)n1`, the growth was 44.7% with T-47D breast; 74.4% with BT-549 breast; 50.5% in the test with MDA-MB-435 melanoma; 73.7% with SW-620 colon; 27.2% in the test on MCF7 breast; 38% in the test on HCT-116 colon. The figures for the growth with HCC-2998 colon and in the test with KM12 colon were 88.2% and 11.7%, respectively.
For `Fc1ccccc1CSc1ncnc2nc[nH]c12`, the growth with T-47D breast is 97.7%; with BT-549 breast it was 137%; in the test on MDA-MB-435 melanoma, 109%; in the test on SW-620 colon it was 96%; with MCF7 breast, 96.9%; in the test with HCT-116 colon, 97.6%. Also, the growth with HCC-2998 colon is 111%; with KM12 colon it was 112%.
`O=C(Nc1ccc2cc3ccc(NC(=O)N4CCCCCC4)cc3nc2c1)N1CCCCCC1`: the growth in the test with T-47D breast was -30% (active); in the test on BT-549 breast, -66.6% (active); in the test with MDA-MB-435 melanoma, -82.4% (active); in the test on SW-620 colon, -56.3% (active); in the test on MCF7 breast, -45.9% (active); in the test with HCT-116 colon, -53.1% (active). In addition, the growth was -63.7% (active) in the test on HCC-2998 colon and -65.9% (active) with KM12 colon.
With `CCC1(CC)NC(=O)c2c(c3ccc(Cl)c(Cl)c3n2C)C1C#N` (stereo not drawn), the growth in the test with T-47D breast was 78.5%; in the test with BT-549 breast it was 90.6%; in the test on MDA-MB-435 melanoma, 99.2%; with SW-620 colon, 102%; in the test on MCF7 breast, 97.9%; with HCT-116 colon it was 76.3%. Further, the growth in the test with HCC-2998 colon was 97.5%; in the test on KM12 colon, 99.4%.
For `CS(=O)(=O)OCCN(CCOS(C)(=O)=O)c1ccc(/C=N/Nc2ccc([N+](=O)[O-])cc2[N+](=O)[O-])cc1`, the growth is 76% in the test on T-47D breast; 99.3% in the test on BT-549 breast; 94.1% in the test on MDA-MB-435 melanoma; 73.4% in the test on SW-620 colon; 66.5% in the test on MCF7 breast; 83.9% with HCT-116 colon. Moreover, the growth in the test with HCC-2998 colon was 80.2%; in the test on KM12 colon it was 99.6%.
For the compound `Cc1cccc(Oc2ccc(Nc3ncnc4ccc(NC(=O)CNCCO)cc34)cc2Cl)c1`, the growth was 35.7% in the test on T-47D breast; 73.4% with BT-549 breast; 55.7% in the test on MDA-MB-435 melanoma; 77.9% in the test on SW-620 colon; 47.1% with MCF7 breast; 37.2% with HCT-116 colon. In addition, the figures for the growth with HCC-2998 colon and in the test with KM12 colon were 66.8% and 76.8%, respectively.
Take `COc1cc(/C=C/C(=O)c2ccc(Nc3ncnc4ccccc34)cc2)cc(OC)c1`: the growth is 117% in the test with T-47D breast; 26.9% in the test with BT-549 breast; -39.2% (active) in the test with MDA-MB-435 melanoma; -66.1% (active) in the test on SW-620 colon; 0.628% (active) with MCF7 breast; -87.3% (active) in the test on HCT-116 colon. Further, the results for the growth with HCC-2998 colon and with KM12 colon were -37.6% (active) and -49.8% (active), respectively.
On to `CCN(CC)CCCCCCNc1cc(OC)cc2cccnc12`, for which the growth in the test on T-47D breast was 92.5%; with BT-549 breast, 83.9%; in the test with MDA-MB-435 melanoma, 17.8%; in the test with SW-620 colon, -64.5% (active); in the test with MCF7 breast, 20%; with HCT-116 colon, -54.4% (active). Besides, the growth was 84.1% in the test on HCC-2998 colon and 76% in the test on KM12 colon.
`c1ccc(N2N=C(c3cccc(Nc4ccncc4)c3)CC2c2ccc3c(c2)OCO3)cc1` (stereo not drawn): the growth with T-47D breast is 48.5%; with BT-549 breast, 80%; with MDA-MB-435 melanoma, -73.2% (active); in the test with SW-620 colon, -53.6% (active); in the test on MCF7 breast, 2.01% (active); with HCT-116 colon, 63.3%. Moreover, the growth in the test on HCC-2998 colon was 0.363% (active); in the test on KM12 colon it was 8.25% (active).
On to `CCCN=C(N)c1ccc(NC(=O)c2ccc(C(=O)Nc3ccc(C(N)=NCCC)cc3)cc2)cc1`, for which the growth in the test with T-47D breast was 77.6%; in the test with BT-549 breast, 93.9%; in the test with MDA-MB-435 melanoma, 90.2%; in the test on SW-620 colon, 104%; in the test with MCF7 breast it was 87.8%; in the test with HCT-116 colon, 92.2%. Moreover, the growth was 109% with HCC-2998 colon and 95.5% with KM12 colon.
Take `Clc1nc(Cl)c2ncn(CCOCCn3cnc4c(Cl)nc(Cl)nc43)c2n1`: the growth with T-47D breast was -53.9% (active); with BT-549 breast, -94.1% (active); with MDA-MB-435 melanoma it was -90.1% (active); in the test on SW-620 colon, -86.9% (active); with MCF7 breast, -48.9% (active); in the test on HCT-116 colon, -79.7% (active). Besides, the growth was -87.5% (active) in the test on HCC-2998 colon and -85.9% (active) in the test on KM12 colon.
On to `O=C(O)c1ccc[n+](CC(=O)N2CCN(c3cc4c(cc3F)c(=O)c(C(=O)O)cn4C3CC3)CC2)c1`, for which the growth was 85.9% with T-47D breast; 75.1% with BT-549 breast; 67.4% in the test with MDA-MB-435 melanoma; -3.29% (active) in the test on SW-620 colon; 50.9% with MCF7 breast; 23.9% in the test with HCT-116 colon. For the same compound, the results for the growth in the test with HCC-2998 colon and in the test on KM12 colon were 111% and 92.2%, respectively.
With `CC[C@@]12C=CCN3CC[C@]4(c5cc(NC(=O)COc6cc(OCC(=O)Nc7cc8c(cc7OC)N(C)[C@H]7[C@@](O)(C(=O)OC)[C@H](OC(C)=O)[C@]9(CC)C=CCN%10CC[C@]87[C@@H]%109)cc7oc(-c8ccccc8)cc(=O)c67)c(OC)cc5N(C)[C@@H]4[C@](O)(C(=O)OC)[C@H]1OC(C)=O)[C@H]32`, the growth with T-47D breast was 77.3%; with BT-549 breast, 61.4%; in the test on MDA-MB-435 melanoma, 42%; with SW-620 colon, 20.3%; in the test with MCF7 breast, 26.1%; in the test on HCT-116 colon, 0.866% (active). The growth is -8.78% (active) with HCC-2998 colon and -39.3% (active) with KM12 colon.
As to `Cc1ccc(-c2csc(/N=C3\C(=O)Nc4ccccc43)n2)cc1`, the growth in the test on T-47D breast was 20%; with BT-549 breast, 23.6%; with MDA-MB-435 melanoma it was 12.9%; in the test on SW-620 colon, 19.4%; in the test with MCF7 breast, 6.92% (active); in the test with HCT-116 colon, 4.56% (active). For the same compound, the growth in the test with HCC-2998 colon was 6.25% (active); in the test on KM12 colon it was 15.2%.
